From PubChem BioAssay
LmPK inhibitor – qHTS Assay for Inhibitors of Leishmania Mexicana Pyruvate Kinase (LmPK) | hit rate 0.37% among 290,000 | Q27686 | purified LmPK, Kinase-Glo ATP luminescence, 1 h | Potency, µM (series often up to 57.5 µM), for inactives: top-dose activity change, negative = inhibition, actives largely listed as inhibitors; also: potency is read from the fitted curve at half-maximal effect; % is scaled to controls: 0 for no effect and ±100 for the full control effect
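Kinase-Glo luminescence read after 1 h RT reaction of 0.1 nM LmPK with 0.5 mM PEP and 0.1 mM ADP. Activity scaled between uninhibited and enzyme-free controls.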
Shiga toxin inh – A qHTS for Small Molecule Inhibitors of Shiga Toxin. AID 2315, 2010. inhibition, % at 38.7 µM. hit rate 9.2% among 290,000. Vero cells, Shiga toxin protein synthesis inhibition reporter; in the data active = inhibition mostly above about 28%, no sharp cut-off; inactive = mostly below about 43%; also: 0% is about no effect
FBPA Giardia inh – qHTS Assay for Inhibitors of Fructose-1,6-bisphosphate Aldolase from Giardia Lamblia; A8B2U2; purified Giardia FBPA; Potency, µM (titrated, usually from 59.6 µM), inactives show at the highest dose activity, negative = inhibition, most hits filed as inhibitors; hit rate 0.71% among 290,000; AID 2451, 2010; also: potency is read from the fitted curve at half-maximal effect; % is scaled to controls: 0 for no effect and ±100 for the full control effect; nearly all actives have a fitted effect of over 55% in size
Target sequence (A8B2U2 whole entry, looked up): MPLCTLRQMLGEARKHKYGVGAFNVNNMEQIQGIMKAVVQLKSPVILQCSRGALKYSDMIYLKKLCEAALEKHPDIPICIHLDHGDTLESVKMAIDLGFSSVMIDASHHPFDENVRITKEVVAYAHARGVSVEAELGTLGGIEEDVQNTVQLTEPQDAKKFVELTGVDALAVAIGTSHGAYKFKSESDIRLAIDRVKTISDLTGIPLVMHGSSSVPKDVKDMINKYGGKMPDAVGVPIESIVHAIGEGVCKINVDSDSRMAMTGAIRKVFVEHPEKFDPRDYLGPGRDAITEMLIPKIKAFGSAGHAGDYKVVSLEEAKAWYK
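Giardia FBPA (40 nM reagent) was preincubated 10 min at RT with compound (up to 57.5 uM final), then substrate plus GAPDH/TPI/NAD/arsenate coupling system with diaphorase/resazurin was added; resorufin fluorescence (525/598 nm) was read after 20 min.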
Sm TGR inh – qHTS Assay for the Inhibitors of Schistosoma Mansoni Peroxiredoxins. purified TGR, DTNB reduction, TNB absorbance 405 nm. Potency, µM (highest dose often 114 µM), for inactives: top-dose activity change, negative = inhibition, actives largely listed as inhibitors. Schistosoma mansoni thioredoxin glutathione reductase (TGR), Q962Y6. AID 485364, 2010. hit rate 3% among 360,000; also: potency is read from the fitted curve at half-maximal effect; % is scaled to controls: 0 for no effect and ±100 for the full control effect; nearly all actives have a fitted effect of over 60% in size
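TGR 20 nM + NADPH 100 uM (dispensed conc.), cpd preinc 15 min RT; start with NADPH (500 uM addition) then DTNB (15 mM addition). Kinetic TNB absorbance, 405 nm filter. Four-parameter Hill fit across titration.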
Cycloheximide cs – Cycloheximide Counterscreen for Small Molecule Inhibitors of Shiga Toxin; hit rate 12% among 300,000; cell reporter, cycloheximide protein synthesis inhibition counterscreen; max response, %; in the data active = max response mostly above about 13%, no sharp cut-off; inactive = mostly below about 14%; also: read at 38.3 µM for the half of the compounds with a filed dose; 0% is about no effect
TbPYK inhibitor – qHTS of Trypanosoma Brucei Inhibitors. Potency, µM (doses to about 76.8 µM), for inactives: at the highest dose activity, negative = inhibition, usual class: inhibitors. pyruvate kinase (Trypanosoma brucei), Q57TT1. TbPYK enzyme, Kinase-Glo Plus ATP luminescence, 45 min. hit rate 0.12% among 410,000. AID 624173, 2012; also: potency is read from the fitted curve at half-maximal effect; % is scaled to controls: 0 for no effect and ±100 for the full control effect; nearly all actives have a fitted effect of over 50% in size
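In this concentration-response screen, enzyme-free wells defined baseline while DMSO plates tracked drift. Each reaction combined TbPYK, substrate, compound and 130 uM ADP for 45 min at room temperature. Kinase-Glo Plus luminescence gave the signal.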
An asterisk follows results filed as active; ? = inconclusive; . = no result given; [ ] = remark or other dose. Only a selection was taken, and hits are over-represented in it overall. Unless noted, calls follow the shape of the dose curve; as a rule, active = well fitted curve in the direction sought with a large enough effect; inconclusive = small, poorly fitted or top-dose-only effect, or another doubt; inactive = no such curve, though single readings can be large; an effect the other way counts as inactive or inconclusive.

SMILES	LmPK inhibitor	Shiga toxin inh	FBPA Giardia inh	Sm TGR inh	Cycloheximide cs	TbPYK inhibitor
Cc1ccc(C(=O)Nc2ccc3c(c2)OCCO3)o1	?	35	-15%	-2%	31*	-19%
CN=c1sc(C(=O)Nc2cccc(Cl)c2)cc(=O)n1C	2%	-17	1%	-4%	-2	20µM*
Cc1ccccc1-c1nnc(SCC(=O)Nc2cccc(C)c2C)o1	3%	12	2%	8%	-3	0%
COc1ccc(C2(SCC(N)C(=O)O)c3ccccc3-c3ccccc32)cc1 (stereo not drawn)	.	.	.	.	.	-13%
CCCOc1ccc(C(=O)Nc2ccc3oc(-c4ccc(N(C)C)cc4)nc3c2)cc1	.	.	.	-1%	.	4%
O=C(O)CNC(=O)c1ccccc1I	.	-10	1%	.	-5	-2%
COc1cc(CCC(=O)OCC(=O)Nc2ccc(F)cc2F)cc(OC)c1OC	-1%	4	-4%	8%	-2	-1%
O=[N+]([O-])c1ccc(O)c(C=Nc2ccc3nc(-c4ccccc4)[nH]c3c2)c1	-21%	70*	7%	-14%	28*	0%
CCN(CC)S(=O)(=O)c1cc(NC(=O)c2cc([N+](=O)[O-])ccc2N2CCOCC2)ccc1C	-2%	-12	.	-16%	-3	4%
CCOC(=O)C1CCN(C(=O)c2cnn(-c3ccc(F)cc3)c2-n2cccc2)CC1	.	.	.	-9%	.	-10%
Cc1ccc(-c2n[nH]c(=S)n2/N=C\c2ccco2)cc1	-15%	-2	7%	5%	7	?
CO[C@H]1COC(=O)CCC[C@H](C)[C@H](OC)COC(=O)C/C=C\[C@@H]1C	.	.	4%[12.9 µM]	.	.	.
CCCC(=O)N1CCN(c2nc3ccc(Br)cc3s2)CC1	-6%	46*	.	-1%	44*	-2%
CCOC(=O)N1CCN(C(=O)C[C@@H]2C[C@@]3(C(=O)OCC)CCCC=C3N(Cc3ccc4c(c3)OCO4)C2=O)CC1	.	.	.	.	.	-2%
c1coc(C2Nc3cccc4cccc(c34)N2)c1	-14%	-5	?	7.9µM*	-3	.
CN(C)[C@H]1C(=O)C(C(=O)NCN2CCCC2)=C(O)[C@]2(O)C(=O)C3=C(O)c4c(O)cccc4[C@](C)(O)[C@H]3C[C@H]12	.	.	.	.	.	-9%
COc1ccccc1C(=O)NC(=O)COC(=O)Cc1ccccc1[N+](=O)[O-]	.	.	.	3%	.	1%
O=c1cc(/C=C/c2c(F)cccc2Cl)[nH]c2ccccc12	-1%	63*	-8%	-6%	54*	-8%
C/C(=C\c1ccc(C)o1)C(=O)c1c(C)cc(C)[nH]c1=O	2%[11.5 µM]	21	-9%	18µM*	-6	-23%
CC(=O)c1ccc(Nc2nc3ccccc3nc2-n2nc(C)cc2C)cc1	.	.	.	-5%	.	-9%
COC(=O)C1=C(C)Nc2ccc(C)cc2S1	2%	47	?	28%	24*	-14%
COc1ccc(-c2cc3c(nn2)-c2ccccc2C3=O)cc1	?	-25	-17%	0%	-4	?
COc1ccc(C2Nc3ccccc3C(=O)N2c2ccccc2)cc1CN1CCOCC1 (stereo not drawn)	0%	11	-3%	.	11	-1%
Fc1ccc(C2=NC(c3cccc(C(F)(F)F)c3)=Nc3ccccc3N2)cc1	.	.	.	3%	.	3%
O=C(NCCC(c1ccccc1)c1ccco1)c1cccs1 (stereo not drawn)	7%	118*	-16%	?	38*	-1%
SMILES	LmPK inhibitor	Shiga toxin inh	FBPA Giardia inh	Sm TGR inh	Cycloheximide cs	TbPYK inhibitor
COc1ccccc1C(=O)N/C(=N/c1nc(C)cc(C)n1)Nc1ccccc1	3%	16	2%	16%	12*	1%
COc1ccc(-c2c(C)nn3c(C(F)(F)F)cc(-c4ccccc4)nc23)cc1OC	.	.	.	-9%	.	7%
CCOC(=O)c1c(C)n(Cc2ccc3c(c2)OCO3)c2ccc(O)cc12	-4%	38	-4%	-17%	30*	.
COc1ccc(OC)c(CCNC(=O)c2cc3cccc4c3n2CCS4)c1	.	.	.	3%	.	5%[15.4 µM]
COC(=O)c1cc2sc(C)cc2n1Cc1nc(-c2ccc(C)cc2)oc1C	.	.	.	3%	.	6%
CCc1ccc(N(C(=O)c2csnn2)C(C(=O)NC(C)(C)C)c2ccccn2)cc1 (stereo not drawn)	-13%	76*	2%	-9%[57.1 µM]	29*	-9%
O=C1NC(=S)SC1=Cc1cccs1	.	.	.	.	.	-6%
CCc1ccc(NC(=O)CC2C(=O)N(c3cccc(C)c3)C(=O)N2Cc2ccco2)cc1 (stereo not drawn)	.	.	.	45µM*	.	3%
Nc1nc(SCC(=O)Nc2ccc(OCc3ccccc3)cc2)n[nH]1	-2%	58*	1%	20%	28*	-8%
CC(C)C[C@@H](COCc1cccc(C(F)(F)F)c1)N1CCN(C(=O)c2ccc(C(F)(F)F)cc2)CCC1=O	.	.	.	.	.	0%
CC(C)=CC(=O)Nc1nnc(-c2ccccc2)s1	5%	14*	-12%	-1%	46*	-6%
COCCCNC(=S)NNC(=S)Nc1ccc(F)cc1F	0%	54*	9%	14%	44*	-21%
Cc1oc(-c2cccc(C(F)(F)F)c2)nc1CN1CCOCC1	2%	54*	6%	-5%	26*	-1%
COC(=O)CSc1nc2cc(C)cc(C)c2cc1C#N	-6%	-10	3%	1%	-2	7%
CCCCCC(=O)Nc1ccccc1N1CCN(c2ccccc2)CC1	-9%	24	-7%	1%	5	-9%
COc1ccccc1-c1nnc(NC(=O)C(C)SC2=NCCS2)s1 (stereo not drawn)	15%	-4	-7%	-13%	-2	-1%
O=C1CCN(CCc2ccccc2)CCN1C(CSc1ccc(Br)cc1)Cc1ccccc1 (stereo not drawn)	.	-4	-1%	.	-2	.
CCN(CC(=O)Nc1c(F)cccc1F)C(=O)c1ccc2c(c1)OCO2	.	.	.	-7%	.	0%
N#Cc1cc2ccccc2nc1SCc1ccccn1	-3%	147*	9%	5%	59*	-2%
CCC(=O)NC(c1ccccc1OC)c1ccc2cccnc2c1O (stereo not drawn)	3%	19	?	-16%	9	2%
Cc1ccc2nc(NC(=O)c3ccc(Cl)s3)sc2c1	-1%	51*	0%	0%	25*	-16%
O=C(/C=C/c1cccc([N+](=O)[O-])c1)NCC1CCCO1 (stereo not drawn)	3%	2	-4%	6%	6	-2%
